Screening data (PubChem BioAssay)
KCNQ2 block = KCNQ2 (rat) channel inhibition; O88943; CHO-K1 KCNQ2, FluxOR thallium flux, 20 min; stronger effect = lower value; B-score at 10 µM; 310,000 tested, 1.1% active; AID 2156;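 active = fluorescence ratio B-score at most minus 3 library SDs, with starting brightness B-score within 2 library SDs, cut at about -5.5 in these data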
Target sequence (O88943 whole entry, looked up): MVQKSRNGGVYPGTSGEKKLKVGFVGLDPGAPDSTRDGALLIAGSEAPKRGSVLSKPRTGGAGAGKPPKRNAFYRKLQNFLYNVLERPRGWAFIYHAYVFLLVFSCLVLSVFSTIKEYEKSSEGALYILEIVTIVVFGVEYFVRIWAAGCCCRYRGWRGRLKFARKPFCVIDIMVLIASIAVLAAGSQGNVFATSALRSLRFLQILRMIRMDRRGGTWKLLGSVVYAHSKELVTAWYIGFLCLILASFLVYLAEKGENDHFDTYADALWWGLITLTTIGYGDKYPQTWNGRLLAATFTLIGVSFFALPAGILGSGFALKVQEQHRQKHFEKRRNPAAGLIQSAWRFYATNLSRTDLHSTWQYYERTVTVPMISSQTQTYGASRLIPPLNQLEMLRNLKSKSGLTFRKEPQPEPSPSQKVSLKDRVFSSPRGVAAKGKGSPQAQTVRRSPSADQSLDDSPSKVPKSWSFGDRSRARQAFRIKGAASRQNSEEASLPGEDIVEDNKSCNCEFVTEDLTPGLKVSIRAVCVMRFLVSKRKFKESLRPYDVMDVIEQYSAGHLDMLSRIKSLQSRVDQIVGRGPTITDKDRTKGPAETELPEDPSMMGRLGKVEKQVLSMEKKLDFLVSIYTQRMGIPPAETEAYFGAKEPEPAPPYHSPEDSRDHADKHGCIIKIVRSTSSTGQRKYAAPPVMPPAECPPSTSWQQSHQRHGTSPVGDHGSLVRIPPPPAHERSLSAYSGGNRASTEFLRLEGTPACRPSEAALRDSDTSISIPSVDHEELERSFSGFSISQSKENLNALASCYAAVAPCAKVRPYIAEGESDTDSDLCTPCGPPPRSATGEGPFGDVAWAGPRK
KCNQ2 enhance = KCNQ2 (rat) channel potentiation; O88943; B-score at 10 µM; 310,000 tested, 0.54% active; AID 2239; CHO-K1 KCNQ2, FluxOR thallium flux fluorescence; stronger effect = higher value;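 active = fluorescence ratio B-score at least 3 SD of library B-scores, with initial fluorescence B-score within 3 of them, cut at about 5.3 in these data; same plate scores as AID 2156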;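 also: B-score of peak minus minimum over baseline fluorescence ratio after K+ and Tl+ stimulus; positive B-score means potentiation of KCNQ2 with more thallium influx and brighter signal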
Kir21 confirm = confirmation of mouse Kir2.1 potassium channel inhibitors; shares compounds with KCNQ2 enhance; Kir2.1-expressing cells, FluxOR thallium flux fluorescence; stronger effect = lower value; Tl flux remaining, % of negative control (stronger effect = lower value), % at 10 µM; 2,300 tested, 41% active; AID 2032;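 active = Primary-screen hit whose thallium flux fell at least 3 control SD below untreated wells in both duplicates, with normal baseline fluorescence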;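 also: 0% = blank wells without stimulus and 100% = stimulated no-compound controls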
HEK293 Tl flux = parental HEK293 activity in Kir2.1 inhibitor counter-screen. 2,300 tested, 19% active. parental HEK293 cells, FluxOR thallium flux fluorescence; 0% = unstimulated blank wells. FluxOR signal as % of negative control (100 = no effect), % at 10 µM. shares compounds with KCNQ2 enhance;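 active = dye signal at least 3 control SD above or below untreated wells in both duplicates, raw fluorescence within 3, either direction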;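 also: percent is based on the flux ratio of peak minus minimum fluorescence over baseline F0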
CHO-K1 Tl ctr = parental CHO-K1 activity in KCNQ2 potentiator counter-screen; AID 2282; parental CHO-K1 cells, FluxOR thallium flux fluorescence; zero = vehicle mean+3SD, 100% = vehicle-minus-blank window; shares compounds with KCNQ2 enhance; 1,200 tested, 43% active; activity increase over 3SD of controls, % at 10 µM;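 active = signal rise of at least 3 SD above the untreated control mean, in both duplicate wells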;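 also: counter screen of KCNQ2 potentiator hits so any rise reflects channel-independent effects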
KCNQ1 sel pot = selectivity of KCNQ2 potentiators: effect on human KCNQ1 | shares compounds with KCNQ2 enhance | CHO KCNQ1 stable, FluxOR thallium flux fluorescence; beyond 3SD, as % of vehicle-control signal | activation over 3SD threshold, % at 10 µM | 1,200 tested, 28% active;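 active = fluorescence ratio rise of at least 3 SD of vehicle wells above their mean, in both replicate wells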;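 also: 0% = vehicle mean plus 3 SD and 100% = vehicle minus unstimulated blank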
KCNQ2 pot conf = confirmation of rat KCNQ2 potassium channel potentiators. potentiation, less the hit threshold, % at 10 µM. AID 2287. CHO-KCNQ2 cells, FluxOR thallium flux fluorescence. 1,200 tested, 68% active. shares compounds with KCNQ2 enhance;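 active = fluorescence ratio rising 3 SD or more over the vehicle control mean in both replicates, plus primary screen hit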;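 also: peak minus minimum thallium fluorescence divided by baseline after K/Tl stimulus; 0% = vehicle mean plus 3 SD and 100% = vehicle minus unstimulated blank difference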
Kir2-1 sel = mouse Kir2.1 off-target activity of KCNQ2 potentiators. shares compounds with KCNQ2 enhance. HEK293 Kir2.1, FluxOR thallium flux fluorescence. activity over 3SD threshold, % at 10 µM. 1,200 tested, 2% active;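 active = fluorescence ratio rise of at least 3 SD above the vehicle-control mean, seen in both replicates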;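 also: 0% = vehicle mean plus 3 SD and 100% = vehicle minus no-stimulus blank window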
KCNQ2 W236L MoA = KCNQ2 potentiators acting on retigabine-insensitive rat KCNQ2 W236L mutant | shares compounds with KCNQ2 enhance | CHO KCNQ2-W236L, automated patch clamp current | current increase over 3SD of negative controls (%), stronger effect = higher value, % at 25 µM | 940 tested, 10% active;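 active = current increase at least 3 SD of the untreated controls above them in both duplicate recordings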
* marks the source's active call; other numbers are inactive results; i = inactive; . = not tested or not shown. A selection: hits, their analogues and other compounds. The true share with any hit is near 1.6%.

SMILES	KCNQ2 block	KCNQ2 enhance	Kir21 confirm	HEK293 Tl flux	others
CCc1nc(C)cn1S(=O)(=O)c1cc(Cl)c(OC)cc1Cl	i	0.58	58%*	i
Cc1cc(OCC(O)CNC(C)c2ccccc2)ccc1C(C)C (configuration not stated)	i	3.9	i	i
CCCCCCCC/C=C\CCCCCCCC(=O)O	i	6.8*	i	i	CHO-K1 Tl ctr=-10;KCNQ1 sel pot=33*;KCNQ2 pot conf=-13;Kir2-1 sel=-31
O=C(NCCNC(=O)c1ccc(Cl)cc1Cl)c1cnccn1	i	0.69	.	.
COc1ccc(NC(=O)COc2ccccc2C)cc1S(=O)(=O)N1CCCCC1	i	.	.	.
COc1ccccc1N1CCN(C(=O)CSc2nc(-c3ccco3)cc(C(F)(F)F)n2)CC1	i	12*	i	i	CHO-K1 Tl ctr=16*;KCNQ1 sel pot=13*;KCNQ2 pot conf=11*;Kir2-1 sel=-27;KCNQ2 W236L MoA=i
Cc1ccc(CNC(=O)c2ccc(Cn3nc(C)c(Cl)c3C)o2)cc1	i	.	48%*	i
CCOc1ccc(Br)cc1S(=O)(=O)NC(=O)c1ccccc1	i	0.59	.	.
CCc1nc(SCC(=O)N2CCCCCC2)c2c(=O)n(C)c(=O)n(C)c2n1	i	5.5*	i	i	CHO-K1 Tl ctr=-16;KCNQ1 sel pot=5.9*;KCNQ2 pot conf=35*;Kir2-1 sel=-49;KCNQ2 W236L MoA=i
N=c1c2c(-c3ccccc3)c(-c3ccccc3)n(Cc3ccccc3)c2ncn1CCCn1ccnc1	i	.	i	i
CC(C)c1ccccc1NC(=S)NC1CCCCC1	i	.	.	.
O=C(NCCN1CCOCC1)N1c2ccccc2Sc2ccccc21	i	.	.	.
NC(=S)NC(c1ccccc1)c1ccncc1 (configuration not stated)	i	.	.	.
O=C(NCCO)/C(=C/c1ccc2c(c1)OCO2)NC(=O)c1ccc(Br)cc1	i	.	.	.
CC(C)CC(O)(c1ccccc1)C(CN1CCOCC1)c1ccccc1 (configuration not stated)	i	.	.	.
Cc1cc2ccccc2n1CCNC(=O)Cc1ccccc1	i	.	.	.
Cc1ccc(C)c(OCCCNCc2ccccc2)c1	i	.	24%*	i
O=C(NCCCCc1ccccc1)c1ccc(Br)cc1	i	1.2	.	.
O=C(Nc1cccc(N=Cc2cc(Br)cc(Br)c2O)c1)c1ccco1	i	9.3*	i	i	CHO-K1 Tl ctr=56*;KCNQ1 sel pot=49*;KCNQ2 pot conf=15*;Kir2-1 sel=-36;KCNQ2 W236L MoA=i
COc1cccc(NC(=O)c2cc3ccccc3o/c2=N\O)c1	i	.	.	.
COc1ccccc1N1CCN(C(=O)c2oc3cc(C)c(C)cc3c2C)CC1	i	.	.	.
Cc1cc(NC(=O)c2cc(-c3ccc(C)s3)nc3ccccc23)no1	i	.	.	.
CCN1CCN(C(=O)C(C)Nc2ccc(OC)cc2OC)CC1 (configuration not stated)	i	.	.	.
Cc1onc(-c2ccccc2)c1CNS(=O)(=O)c1ccccc1[N+](=O)[O-]	i	0.48	60%*	i
CCOc1ccccc1N1CC(C(=O)N(C)Cc2cccnc2)CC1=O (configuration not stated)	i	0.05	.	.
SMILES	KCNQ2 block	KCNQ2 enhance	Kir21 confirm	HEK293 Tl flux	others
CC(C)(C)C(=O)NC(=S)NNC(=O)C(c1ccccc1)c1ccccc1	i	6.6*	i	66%*	CHO-K1 Tl ctr=-5;KCNQ1 sel pot=-13;KCNQ2 pot conf=-12;Kir2-1 sel=-22
CCOc1ccccc1NC(=O)C(NCCc1ccc(OC)cc1)c1ccccc1 (configuration not stated)	i	.	.	.
Cc1ccc(C(=O)Nn2cnnc2)cc1	i	0.64	.	.
CCCN1CCc2c(sc3nc(SCC)n(-c4ccc(OC)cc4)c(=O)c23)C1	i	.	.	.
CN(C(=O)c1nc(-c2ccccc2)n(-c2ccccc2)n1)C1CCS(=O)(=O)C1 (configuration not stated)	i	1.2	.	.
O=C(Nc1ccccc1)C(Cl)C(=O)c1ccccc1 (configuration not stated)	i	.	66%*	70%*
CCN1CCc2nc3ccccc3c(C(=O)Nc3ccc(NC(C)=O)cc3)c2C1	i	0.89	.	.
CCN(c1ccccc1)S(=O)(=O)c1ccc(C(C(=O)OC)C(=O)OC)c([N+](=O)[O-])c1	i	.	.	.
CC(C)N1CCc2c(sc(NC(=O)c3nc4ccccc4s3)c2C(N)=O)C1	i	.	.	.
COCCn1c(=O)[nH]c(=O)c2c1nc(-c1cc(Br)c3c(c1)OCO3)n2Cc1ccccc1	i	.	.	.
O=C(CSc1cccc[n+]1[O-])N1CCCc2ccccc21	i	15*	i	i	CHO-K1 Tl ctr=-8;KCNQ1 sel pot=1.2*;KCNQ2 pot conf=-19;Kir2-1 sel=-30
O=C(O)CCC(=O)N1CCC(n2nnc3cc(C(F)(F)F)ccc32)CC1	i	1.2	.	.
O=C(Nc1cccnc1)Nc1cccc(F)c1	i	6.7*	i	i	CHO-K1 Tl ctr=2.5*;KCNQ1 sel pot=7.3*;KCNQ2 pot conf=16*;Kir2-1 sel=-21;KCNQ2 W236L MoA=18%*
CN(Cc1ccccc1)CC(O)COc1ccc(CNCc2cccnc2)cc1 (configuration not stated)	i	.	.	.
COc1cccc(CC(=O)Nc2ccccc2N2CCCC2)c1	i	6.1*	50%*	i	CHO-K1 Tl ctr=-9;KCNQ1 sel pot=18*;KCNQ2 pot conf=17*;Kir2-1 sel=-92;KCNQ2 W236L MoA=i
CCc1nc(SCc2ccc(OCC(C)C)cc2)n[nH]1	i	.	.	.
Cc1cccc(NC(=S)NC(=O)c2ccco2)c1C	i	9.9*	i	364%*	CHO-K1 Tl ctr=-10;KCNQ1 sel pot=-2;KCNQ2 pot conf=46*;Kir2-1 sel=-28;KCNQ2 W236L MoA=i
COCCCn1c(O)c(/C=C2\N=C(C#N)C(=Nc3ccc(C)cc3)O2)sc1=S	i	.	.	.
Cc1sc2nc(C(C)C)nc(SCC(=O)NCc3ccco3)c2c1C	i	4.6	i	218%*
CCc1ccc2[nH]c(=O)c(C(c3nnnn3Cc3ccc(OC)cc3)N3CCOCC3)cc2c1 (configuration not stated)	i	.	.	.
S=C(NCc1ccccc1)Nc1cccc2ccccc12	i	1.6	.	.
O=C(COc1ccccc1)NCC(c1ccco1)N1CCN(c2ccc(F)cc2)CC1 (configuration not stated)	i	.	.	.
C[C@H]1CN(CCc2ccccc2)C(=O)[C@@H]1CC(=O)NCc1ccccc1	i	.	.	.
COc1ccc(N2CCN(C(c3cc(OC)ccc3OC)c3nnnn3CC3CCCO3)CC2)cc1 (configuration not stated)	i	.	.	.
